HSF1 activator: increases HSF-1 driven luciferase reporter signal. NIH3T3-HGL HSF-1 luciferase reporter, MG132, 8 h; 100% = twice DMSO control signal. activation, % at 9 µM. 300,000 tested, 1.7% active. AID 504408;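 active = mean replicate activation of at least 50% with a set share of replicates each reaching 50%; inconclusive = only one of those two conditions met; inactive = mean below 50% and too few replicates reaching it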;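 note: 0% = median of the neutral control wells and 100% = twice that signal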
HSF1 inh: HSF1 inhibition; NIH3T3-HGL HSE-luciferase, MG132-induced, luminescence 8 h; hits give low values; activity change, negative = inhibition, % at 7.5 µM (by protocol); 300,000 tested, 0.77% active; AID 2098;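 active = more than half of replicate wells show activity change below -50%, luminescence cut by over half; inconclusive = some wells, but at most half, below -50%; inactive = no replicate well below -50%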;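 note: luciferase reports HSF-1 transcriptional activity via heat shock element; 0% = median of DMSO wells and -100% = zero luminescence signal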
MPTP block: inhibitors of mitochondrial permeability transition pore. isolated mouse mitochondria, Ca2+ swelling absorbance, 30 min. inhibition, % at 10 µM. 360,000 tested, 1.4% active;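 active = inhibition of 50% or more, scaled per plate between neutral and stimulator controls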;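 note: 0% = DMSO wells given calcium and 100% = 1 mM EGTA wells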
HSP90 inh: blocks HSP90-mediated luciferase refolding in reticulocyte lysate. Rabbit reticulocyte lysate, luciferase refolding luminescence, 3 h. 290,000 tested, 0.91% active. AID 1789. inhibition, % at 5.6 µM;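 active = inhibition above the screen-wide mean plus 3 SD, computed separately per campaign, cut at about 16% in these data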;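 note: 0% = DMSO wells and 100% = 60 µM geldanamycin wells; inhibitors lower the luminescence because luciferase stays unfolded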
Platelet DG rel: modulates dense granule release in human platelets | human platelet-rich plasma, SFLLRN dense granule ATP release, luminescence | inhibition, %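 (compounds screened at 7.5 µM in platelet-rich plasma)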 | 300,000 tested, 0.22% active | AID 1663;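 active = mean replicate score, as percent of positive control, at or above 50; inconclusive = mean below 50 but at least one replicate at or above 50; inactive = mean and every replicate below 50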
dFosB activator: mouse delta FosB homodimer activation; AID 493131; 340,000 tested, 0.99% active; P13346; activation, % at 25 µM; purified delta FosB, TAMRA-CDK5 oligo fluorescence polarization; percent of positive-control signal above neutral wells;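 active = mean activation above about 17%, with every replicate also reaching it, limit read from the data, passing the limit was not always enough; inconclusive = only one of the two conditions met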
Target sequence (P13346 whole entry, looked up): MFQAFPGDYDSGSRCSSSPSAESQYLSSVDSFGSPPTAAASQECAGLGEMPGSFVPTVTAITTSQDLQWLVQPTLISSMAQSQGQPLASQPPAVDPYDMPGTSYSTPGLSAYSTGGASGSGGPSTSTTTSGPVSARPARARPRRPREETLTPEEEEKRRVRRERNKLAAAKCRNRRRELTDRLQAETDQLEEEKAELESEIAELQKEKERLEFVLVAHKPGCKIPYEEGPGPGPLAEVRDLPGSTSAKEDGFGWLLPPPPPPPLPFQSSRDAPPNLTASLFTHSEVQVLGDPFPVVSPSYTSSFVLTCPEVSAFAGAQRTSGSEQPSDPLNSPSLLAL
Starred values were filed as active, the others as inactive; ? = inconclusive; · = not tested or not shown; ! = not confirmed by another sample. Sampled rows, rich in hits. Any-hit rate of the full collection: about 4.9%.

SMILES	HSF1 activator	HSF1 inh	MPTP block	HSP90 inh	Platelet DG rel	dFosB activator
c1ccc(Nc2c(-c3ccco3)nc3ccccn23)cc1	81*	44	2	-8	0	-2
C=CC(=O)Nc1cccc(Nc2nc(N[C@H]3CC[C@H](N(C)C)CC3)nc3c2ncn3C(C)C)c1	·	·	0	·	·	22*
O=C1OC2(CCCCC2)OC(=O)C1=CNc1ccc2c(c1)OCO2	5	-1	2	3	2	-1
S=c1[nH]nc(-c2cnccn2)n1-c1ccccc1	-75	-67*	-2	6	-18	-5
COc1cc(NC(=S)N2CCC(C(N)=O)CC2)cc(OC)c1	-7	-4	1	3	13	-4
Cc1ccc(C)c(NC(=O)CN(C)C(=O)c2cc3ccccc3oc2=O)c1	·	·	-3	·	·	-10
Cn1cc(S(=O)(=O)Nc2ccc3c(c2)OCCO3)cn1	-67	-62*	1	3	13	3
CCC1c2ccccc2C(=O)C1C(N)=O (stereo not drawn)	·	·	0	·	·	-5
CN(C)c1ccc2nc3ccc(=[N+](C)C)cc-3sc2c1	48	26	48	15	12	40*
CCc1nc2c(OCc3ccc(Cl)cc3Cl)cccn2c1N(C)C(=O)CC(C)C	·	·	-1	·	·	·
O=C(CCCn1c(=S)[nH]c2ccc(Br)cc2c1=O)NCC1CCCO1 (stereo not drawn)	72*	25	5	4	-9	-5
O=C(CSc1nnc2ccccn12)NC(=O)c1ccccc1Cl	·	·	-2	·	·	5
Cc1ccc(C(=O)N/C(=C\c2ccc(-c3ccc(Br)cc3)o2)C(=O)NCCCN(C)C)cc1	-98	-97*	-8	-1	-3	?
O=C(COC(=O)/C=C/c1cccc(Br)c1)NC1CCCC1	·	·	-1	·	·	-7
COC(=O)[C@]12CCCCC=C1N(CCc1ccc(OC)c(OC)c1)C(=O)[C@H](CC(=O)NCCCCc1ccccc1)C2	·	·	-1	·	·	·
O=c1cc(-c2ccc(Br)cc2)[nH][nH]1	10	5	-1	12	-1	-5
COc1ccccc1C(=O)OCC(=O)c1cccc([N+](=O)[O-])c1	-83	-76*	-1	-1	2	-6
CC(C)C(=O)N1CCN(c2ccccc2NC(=O)c2ccc([N+](=O)[O-])o2)CC1	80*	41	-1	7	-8	-4
CC(C)(C)NC(=O)NC(=O)CSc1ccc(S(=O)(=O)N2CCCCC2)cn1	·	·	-1	·	·	1
COc1ccc2c(CCNC(=O)c3ccc([N+](=O)[O-])cc3)c[nH]c2c1	19	1	4	1	5	5
COc1ccc(N=C2NN=C(c3ccc4c(c3)OCCO4)CS2)cc1	-11	-6	-5	9	-3	2
CC1OC(Nc2cccc3ccccc23)C(O)C(O)C1O (stereo not drawn)	-96	-96*	0	1	-2	-2
Cc1ccc(NC(=O)c2cnc(N3CCN(c4ccccn4)CC3)c3ccccc23)c(Br)c1	-66	-63*	3	4	-3	1
CCCC(=O)Nc1cccc(-c2nc3ccccc3c(=O)o2)c1	2	3	1	7	5	-14
Cc1ccc([N+](=O)[O-])cc1NC(=O)CSc1n[nH]c(-c2cccnc2)n1	-90	-87*	-1	-1	-2	-7
SMILES	HSF1 activator	HSF1 inh	MPTP block	HSP90 inh	Platelet DG rel	dFosB activator
O=C(O)CCc1ccc(-c2ccc(F)cc2)n1CC(=O)O	-9	4	-1	3	-3	0
O=[N+]([O-])c1cccc(NNS(=O)(=O)c2ccccc2F)c1	-10	-8	-1	0	3	-4
C[C@@H](NC(=O)Cn1cnc2c(OCc3ccccc3)ncnc21)c1cccc2ccccc12	·	·	0	·	·	26*
CCN(CC)C(=O)CSc1nc(N)c(C#N)c(-c2cccs2)c1C#N	-19	-1	2	-5	-8	5
c1cc2c3c(cccc3c1)NC(c1ccc3c(c1)OCO3)N2	-22	-13	3	6	7	36*
COc1cc(/C=N/n2cnnc2)ccc1OCc1ccc(C)cc1	36	22	0	5	62*	-19
COc1cc(-c2coc3c(C(=O)NCc4ccc(N(C)C)cc4)cccc23)ccc1O	·	·	0	·	·	·
COCCn1c(C)cc(C(=O)COC(=O)c2ccc(Cl)c(S(N)(=O)=O)c2)c1C	-62	-61*	0	·	-5	-8
Cc1cc(OC(C)C(=O)NC(Cc2c[nH]c3ccc(O)cc23)C(=O)O)c2c(C)c(C)c(=O)oc2c1 (stereo not drawn)	-4	-6	0	-7	-9	-7
CCc1nnc(NC(=O)C2Cc3ccccc3CN2S(=O)(=O)c2cccs2)s1 (stereo not drawn)	84*	43	1	-4	-14	-14
Cc1cc(-c2nc(-c3ccc(C(C)(C)C)cc3)no2)no1	22	15	6	-5	-5	6
NS(=O)(=O)c1ccc(NC(=S)Nc2ccc(S(=O)(=O)N3CCCC3)cc2)cc1	-3	-5	-1	1	-1	-6
Cc1ccc2nc(N3CCN(Cc4nnnn4Cc4ccccc4)CC3)c(C#N)cc2c1	-69	-62*	-3	2	15	-3
COc1ccc(-n2c(SCC(=O)Nc3cc(C)on3)nc3c(c2=O)SC(C)C3)cc1 (stereo not drawn)	·	·	-1	·	·	·
COc1ccc(S(=O)(=O)NCCc2nnc3ccc(SCC(=O)Nc4nc(C)cs4)nn23)cc1	-5	-7	0	-5	-8	-6
CC(C)c1ccc(NC(=S)N(C)CCc2ccccn2)cc1	13	-1	-3	1	-15	0
CCOC(=O)[C@@H]1[C@H]2COc3ccccc3[C@@H]2N2C(=O)N(c3ccc(C(F)(F)F)cc3)C(=O)[C@@]12C	·	·	-1	·	·	-12
O=C(Cn1cccc1)N1CCN(c2ccc(F)cc2)CC1	1	-3	1	-1	56*	-6
COc1ccc(C(=O)Nc2ccc(N3CCOCC3)cc2)cc1OC	20	3	-1	2	66*	-3
CC(C)N(Cc1nc(COc2ccccc2)no1)Cc1nccn1C	0	-2	2	-2	8	-1
Cc1ccc2[nH]c3c(c2c1)CC/C(=C/c1ccccc1)C3=O	62*	35	4	15	-2	-9
Cc1cc(C)cc(NC(=O)CN2C(=O)NC(C)(c3ccccc3)C2=O)c1 (stereo not drawn)	86*	39	0	0	-17	1
O=[N+]([O-])c1ccc(Nc2nc(N/N=C\c3ccc4c(c3)OCO4)nc(N3CCCCC3)n2)cc1	-24	-22	3	-3	5	63*
COc1c(NC=O)c2c(c([N+](=O)[O-])c1OC)C(=O)OC2	·	·	-2	·	·	-1
O=C(/C=C/c1ccccc1Cl)Nc1cccnc1	58*	28	0	6	5	-24
CN(C)Cc1c(C(=O)N/N=C/c2ccc(OCc3c(F)cccc3Cl)cc2)nnn1-c1nonc1N	108*	55	-2	7	-16	3
Cc1ccc(OCc2nc(-c3cccs3)no2)c([N+](=O)[O-])c1	104*	55	-1	7	-5	-4
